“And” between values parts separate entries of the source, which are not always exact repeats. Equal values may be shown once. Screen size: about 5,500 compounds; about 2,000 (36%) were called active. Inconclusive results (about 18%) are left out. No stated cut-off is given here; in the data, active means normalized growth mostly below about 0.91 (no sharp cut-off); inconclusive means no clear call, values can overlap the other calls; inactive means mostly above about 0.92. The list shows a part of the results.
Test: chemical genetic growth profiling, strain panel (AID 1159580);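 further: tested at 20 µM; growth read once vehicle control cultures reached saturation at 30 °C; 1 = growth at the plate median or of vehicle wells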
Conditions: S. cerevisiae deletion strains, growth OD

Measured: normalized growth

CCCCC(=O)O[C@]1(C(=O)CO)[C@@H](C)CC2C3CCC4=CC(=O)C=C[C@]4(C)[C@@]3(F)C(O)C[C@@]21C (stereo partly drawn)
inactive: locus YAL013W, strain DEP1, stronger effect = lower value 0.968 | locus YAL021C, strain ccr4, stronger effect = lower value 0.982 | locus YAL026C, strain drs2, stronger effect = lower value 1.01 | locus YAL030W, strain snc1, stronger effect = lower value 0.981 | locus YBL061C, strain skt5, stronger effect = lower value 0.978 | locus YBR009C, strain hhf1, stronger effect = lower value 0.99 | locus YBR021W, strain FUR4, stronger effect = lower value 0.986 | locus YBR023C, strain chs3, stronger effect = lower value 0.98 | locus YBR171W, strain sec66, stronger effect = lower value 0.941 | locus YBR229C, strain ROT2, stronger effect = lower value 0.99 | locus YBR231C, strain swc5, stronger effect = lower value 0.948 | locus YBR279W, strain paf1, stronger effect = lower value 0.991 | locus YCL011C, strain gbp2, stronger effect = lower value 0.99 | locus YCL016C, strain dcc1, stronger effect = lower value 1.01 | locus YCL029C, strain bik1, stronger effect = lower value 0.981 | locus YCL069W, strain vba3, stronger effect = lower value 0.989 | locus YCR088W, strain abp1, stronger effect = lower value 0.997 | locus YDL005C, strain med2, stronger effect = lower value 0.972 | locus YDL035C, strain GPR1, stronger effect = lower value 1.03 | locus YDL040C, strain nat1, stronger effect = lower value 0.975 | locus YDL074C, strain BRE1, stronger effect = lower value 0.979 | locus YDL101C, strain DUN1, stronger effect = lower value 0.961 | locus YDL134C, strain PPH21, stronger effect = lower value 1 | locus YDL185W, strain tfp1, stronger effect = lower value 0.97 | locus YDL192W, strain arf1, stronger effect = lower value 0.978 | locus YDR001C, strain nth1, stronger effect = lower value 0.986 | locus YDR069C, strain doa4, stronger effect = lower value 0.968 | locus YDR101C, strain arx1, stronger effect = lower value 0.998 | locus YDR137W, strain rgp1, stronger effect = lower value 0.979 | locus YDR159W, strain sac3, stronger effect = lower value 0.974 | locus YDR162C, strain NBP2, stronger effect = lower value 1.01 | locus YDR195W, strain ref2 0.963 | locus YDR297W, strain sur2, stronger effect = lower value 0.975 | locus YDR318W, strain mcm21, stronger effect = lower value 0.996 | locus YDR334W, strain swr1, stronger effect = lower value 0.988 | locus YDR335W, strain msn5, stronger effect = lower value 0.977 | locus YDR388W, stronger effect = lower value 0.982 | locus YDR392W, strain spt3, stronger effect = lower value 1.07 | locus YDR502C, strain sam2, stronger effect = lower value 0.988 | locus YEL003W, strain gim4, stronger effect = lower value 0.987 | locus YEL037C, strain rad23, stronger effect = lower value 0.991 | locus YEL061C, strain CIN8 (second series), stronger effect = lower value 0.991 | locus YEL061C, strain CIN8, stronger effect = lower value 0.995 | locus YER015W, strain faa2, stronger effect = lower value 0.979 | locus YER016W, strain bim1, stronger effect = lower value 1.02 | locus YER110C, stronger effect = lower value 0.982 | locus YER111C, strain swi4, stronger effect = lower value 0.968 | locus YER155C, strain BEM2 (second series), stronger effect = lower value 0.981 | locus YER155C, strain BEM2, stronger effect = lower value 1.01 | locus YER167W, strain BCK2, stronger effect = lower value 1.01 | locus YFR010W, strain ubp6, stronger effect = lower value 0.95 | locus YGL078C, strain dbp3, stronger effect = lower value 0.99 | locus YGL086W, strain mad1, stronger effect = lower value 0.982 | locus YGL167C, strain pmr1, stronger effect = lower value 0.959 | locus YGL173C, strain kem1, stronger effect = lower value 0.96 | locus YGL227W, strain vid30, stronger effect = lower value 0.97 | locus YGL240W, strain doc1, stronger effect = lower value 0.945 | locus YGL248W, strain PDE1, stronger effect = lower value 0.962 | locus YGL253W, strain hxk2, stronger effect = lower value 0.985 | locus YGR078C, strain PAC10, stronger effect = lower value 0.969 | locus YGR135W, strain pre9, stronger effect = lower value 0.977 | locus YGR252W, strain gcn5, stronger effect = lower value 1.02 | locus YHR013C, strain ard1, stronger effect = lower value 0.996 | locus YHR027C, strain rpn1, stronger effect = lower value 0.986 | locus YHR030C, strain SLT2, stronger effect = lower value 0.991 and 0.976 | locus YHR079C, strain IRE1 (second series), stronger effect = lower value 1 | locus YHR079C, strain IRE1, stronger effect = lower value 0.977 | locus YHR094C, strain hxt1, stronger effect = lower value 0.983 | locus YHR129C, strain ARP1, stronger effect = lower value 0.983 | locus YHR142W, strain chs7, stronger effect = lower value 0.943 | locus YHR200W, strain rpn10, stronger effect = lower value 0.992 | locus YIL066C, strain RNR3, stronger effect = lower value 1.01 | locus YIL073C, strain SPO22, stronger effect = lower value 1.01 | locus YIL125W, strain kgd1, stronger effect = lower value 0.97 | locus YIR030C, strain dcg1, stronger effect = lower value 0.992 | locus YJL092W, strain hpr5, stronger effect = lower value 0.976 | locus YJL095W, strain BCK1 (second series), stronger effect = lower value 0.982 | locus YJL095W, strain BCK1, stronger effect = lower value 0.888 and 0.991 | locus YJL115W, strain asf1, stronger effect = lower value 0.965 | locus YJL129C, strain trk1, stronger effect = lower value 0.943 | locus YJL134W, strain LCB3, stronger effect = lower value 0.994 | locus YJL154C, strain vps35, stronger effect = lower value 0.972 | locus YJL164C, strain tpk1, stronger effect = lower value 0.988 | locus YJL166W, strain qcr8, stronger effect = lower value 0.941 | locus YJL168C, strain set2, stronger effect = lower value 0.983 | locus YJL187C, strain SWE1 (second series), stronger effect = lower value 0.933 | locus YJR043C, strain POL32, stronger effect = lower value 1.03 | locus YJR066W, strain TOR1, stronger effect = lower value 0.958
